Experiment [1] in a line: small molecules captured by biotinylated probe aFSTL3 – biochemical, small-molecule microarray, fluorescence 635/667, stem cell growth factor project, primary screen (AID 1064).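 Further: measures binding of the biotinylated anti-FSTL3 antibody to printed compounds.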 The following applies: higher = more signal.
Experiment [2] can be described thus: binders from COS7 lysate, DM2A8 probe, primary screen, torsin A project, cell lysate, small-molecule microarray, fluorescence 635/667 (AID 1065). The following applies: higher = more signal, COS7 lysate expressing mutant human TOR1A.
Experiment [3] can be described thus: small molecules captured by biotinylated probe aFGF2 – biochemical, small-molecule microarray, fluorescence 635/667, stem cell growth factor project, primary screen (AID 1067).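 Further: measures binding of biotinylated aFGF2 protein to printed compounds on slides; z-score merges feature fluorescence and signal-to-noise across triplicate slides.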 The conditions noted are these: higher = more signal.
The nature of experiment [4]: small molecules captured by biotinylated probe aFGF10 – biochemical, small-molecule microarray, fluorescence 635/667, stem cell growth factor project, primary screen (AID 1071).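 Further: score merges 667 nm spot intensity and signal to noise from triplicate slides.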 The conditions noted are these: higher = more signal.
In experiment [5] the target is Neurogenic locus notch homolog protein 2 (Homo sapiens) (UniProt Q04721). As to the kind of experiment: small molecules binding Notch2 protein – biochemical, small-molecule microarray, 635 nm fluorescence, stem cell growth factors, primary screen (AID 1073). The following applies: higher = more signal.
Experiment [6] concerns the target Pro-neuregulin-1, membrane-bound isoform (Homo sapiens) (UniProt Q02297). Nature of the experiment: small molecules binding neuregulin-1 protein – biochemical, small-molecule microarray, fluorescence 635/667, psychiatric disease protein project, primary screen (AID 1075).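 Further: score combines 667 nm spot fluorescence with signal to noise.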 The following applies: NRG1 binding, 635 nm fluorescence, higher = more signal.
Experiment [7] relates to Neuregulin-1 EGF-like domain. Nature of the experiment: small molecules binding NRG1 EGF domain – biochemical, small-molecule microarray, 635 nm fluorescence, primary screen (AID 1081).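 Further: binding of the protein to compounds printed on small-molecule microarray slides.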 The following applies: higher = more signal.
Experiment [8] in a line: FRG1 expression reporter modulators in myotubes – cell-based, C2C12 myotubes, firefly/Renilla luciferase, luminescence, FRG1 inhibition for FSHD, primary screen (AID 1084). The following applies: FRG1 promoter luciferase, higher = more signal, called active from +8 up or from −8 down.
Experiment [9] in a line: small molecules captured by biotinylated probe aFST – biochemical, small-molecule microarray, fluorescence 635/667, stem cell growth factor project, primary screen (AID 1086).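 Further: score merges 667 nm fluorescence with signal-to-noise of each printed compound spot.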 The conditions noted are these: higher = more signal.
A short description of experiment [10]: binders of probe aHhip on microarray, primary screen, stem cell growth factor project, biochemical, small-molecule microarray, fluorescence 635/667 (AID 1087).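 Further: score merges spot fluorescence at 667nm with spot signal to noise ratio.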 The conditions noted are these: higher = more signal.
In experiment [11] the test system is PRMT1 (protein arginine N-methyltransferase 1). Nature of the experiment: small molecules binding arginine methyltransferase PRMT1 – biochemical, small-molecule microarray, 635 nm fluorescence, primary screen (AID 1088).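 Further: binding of Prmt1 protein to compounds spotted on small-molecule microarray slides.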 The conditions noted are these: higher = more signal.
A short description of experiment [12]: growth effects on S. cerevisiae YJM789 – YJM789 clinical isolate, OD600, 24 h, basal, primary screen (AID 1089).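 Further: growth of clinical yeast isolate S. cerevisiae YJM 789 seeded 1000 cells per well; test concentration not given here.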 The following applies: higher = more signal, called active from +8 up or from −8 down.
The nature of experiment [13]: S. pombe growth modifiers, basal conditions – strain 972, OD600, 24 h, no modulator, primary screen (AID 1090).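 Further: basal condition with compound alone and no growth modifier present; test concentration not given here.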 The conditions noted are these: S. pombe 972 growth, higher = more signal, called active from +8 up or from −8 down.
Experiment [14] in a line: budding yeast growth modifiers under rapamycin – strain BY4716, OD600, 96 h, primary screen (AID 1091). Further: test concentration not given here. The conditions noted are these: S. cerevisiae BY4716 + rapamycin, higher = more signal, called active from +8 up or from −8 down.
Experiment [15] has as its target Torsin-1A-interacting protein 2 (Homo sapiens) (UniProt Q8NFQ8). As to the kind of experiment: small molecules binding lysate-expressed LULL1 – cell lysate, human LULL1 lysate, 635/667 nm fluorescence, primary screen (AID 1092).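 Further: probe is lysate of COS7 cells overexpressing human LULL1; score merges per-feature 667 nm fluorescence with signal-to-noise.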 The following applies: small-molecule microarray, hLULL1 lysate binding, 635 nm fluorescence; higher = more signal.
The nature of experiment [16]: optical density change of DRC41 E. coli – strain DRC41, OD650, 24 h, E. coli filamentation project, primary screen (AID 1093).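 Further: MC1000 strain lacking acrAB efflux and sulA so SOS filamentation is blocked; test concentration not given here.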 The following applies: E. coli DRC41 growth, higher = more signal, called active from +8 up or from −8 down.
Experiment [17] is described as follows: probe aLefty2 binding to arrayed compounds – biochemical, biotinylated probe, 635/667 nm fluorescence, primary screen (AID 1094).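 Further: score merges spot fluorescence near 667 nm with spot signal-to-noise ratio.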 The following applies: small-molecule microarray, higher = more signal.
The test system of experiment [18] is Noggin (protein binding on small-molecule microarray). As to the kind of experiment: small molecules binding Noggin protein – biochemical, 635/667 nm fluorescence, primary screen (AID 1095).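 Further: score merges 667 nm feature fluorescence with signal to noise over triplicate slides.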 The following applies: 635 nm fluorescence, higher = more signal.
In experiment [19] the target is Neurogenic locus notch homolog protein 3 (Homo sapiens) (UniProt Q9UM47). As to the kind of experiment: small molecules binding NOTCH3 protein – biochemical, 635/667 nm fluorescence, primary screen (AID 1096). The following applies: small-molecule microarray, 635 nm fluorescence, higher = more signal.
Experiment [20] can be described thus: probe aEGFR binding to arrayed compounds – biochemical, biotinylated probe, 635/667 nm fluorescence, primary screen (AID 1097).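 Further: probe is a biotinylated anti-EGFR antibody binding compounds printed on slides; score combines fluorescence near 667 nm and signal to noise of each spot.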 The conditions noted are these: small-molecule microarray, higher = more signal.

We go through five compounds from PubChem BioAssay.

The source made the active and inactive calls.

Sequence of Neurogenic locus notch homolog protein 2 (Homo sapiens) (Q04721 whole entry, looked up, canonical isoform): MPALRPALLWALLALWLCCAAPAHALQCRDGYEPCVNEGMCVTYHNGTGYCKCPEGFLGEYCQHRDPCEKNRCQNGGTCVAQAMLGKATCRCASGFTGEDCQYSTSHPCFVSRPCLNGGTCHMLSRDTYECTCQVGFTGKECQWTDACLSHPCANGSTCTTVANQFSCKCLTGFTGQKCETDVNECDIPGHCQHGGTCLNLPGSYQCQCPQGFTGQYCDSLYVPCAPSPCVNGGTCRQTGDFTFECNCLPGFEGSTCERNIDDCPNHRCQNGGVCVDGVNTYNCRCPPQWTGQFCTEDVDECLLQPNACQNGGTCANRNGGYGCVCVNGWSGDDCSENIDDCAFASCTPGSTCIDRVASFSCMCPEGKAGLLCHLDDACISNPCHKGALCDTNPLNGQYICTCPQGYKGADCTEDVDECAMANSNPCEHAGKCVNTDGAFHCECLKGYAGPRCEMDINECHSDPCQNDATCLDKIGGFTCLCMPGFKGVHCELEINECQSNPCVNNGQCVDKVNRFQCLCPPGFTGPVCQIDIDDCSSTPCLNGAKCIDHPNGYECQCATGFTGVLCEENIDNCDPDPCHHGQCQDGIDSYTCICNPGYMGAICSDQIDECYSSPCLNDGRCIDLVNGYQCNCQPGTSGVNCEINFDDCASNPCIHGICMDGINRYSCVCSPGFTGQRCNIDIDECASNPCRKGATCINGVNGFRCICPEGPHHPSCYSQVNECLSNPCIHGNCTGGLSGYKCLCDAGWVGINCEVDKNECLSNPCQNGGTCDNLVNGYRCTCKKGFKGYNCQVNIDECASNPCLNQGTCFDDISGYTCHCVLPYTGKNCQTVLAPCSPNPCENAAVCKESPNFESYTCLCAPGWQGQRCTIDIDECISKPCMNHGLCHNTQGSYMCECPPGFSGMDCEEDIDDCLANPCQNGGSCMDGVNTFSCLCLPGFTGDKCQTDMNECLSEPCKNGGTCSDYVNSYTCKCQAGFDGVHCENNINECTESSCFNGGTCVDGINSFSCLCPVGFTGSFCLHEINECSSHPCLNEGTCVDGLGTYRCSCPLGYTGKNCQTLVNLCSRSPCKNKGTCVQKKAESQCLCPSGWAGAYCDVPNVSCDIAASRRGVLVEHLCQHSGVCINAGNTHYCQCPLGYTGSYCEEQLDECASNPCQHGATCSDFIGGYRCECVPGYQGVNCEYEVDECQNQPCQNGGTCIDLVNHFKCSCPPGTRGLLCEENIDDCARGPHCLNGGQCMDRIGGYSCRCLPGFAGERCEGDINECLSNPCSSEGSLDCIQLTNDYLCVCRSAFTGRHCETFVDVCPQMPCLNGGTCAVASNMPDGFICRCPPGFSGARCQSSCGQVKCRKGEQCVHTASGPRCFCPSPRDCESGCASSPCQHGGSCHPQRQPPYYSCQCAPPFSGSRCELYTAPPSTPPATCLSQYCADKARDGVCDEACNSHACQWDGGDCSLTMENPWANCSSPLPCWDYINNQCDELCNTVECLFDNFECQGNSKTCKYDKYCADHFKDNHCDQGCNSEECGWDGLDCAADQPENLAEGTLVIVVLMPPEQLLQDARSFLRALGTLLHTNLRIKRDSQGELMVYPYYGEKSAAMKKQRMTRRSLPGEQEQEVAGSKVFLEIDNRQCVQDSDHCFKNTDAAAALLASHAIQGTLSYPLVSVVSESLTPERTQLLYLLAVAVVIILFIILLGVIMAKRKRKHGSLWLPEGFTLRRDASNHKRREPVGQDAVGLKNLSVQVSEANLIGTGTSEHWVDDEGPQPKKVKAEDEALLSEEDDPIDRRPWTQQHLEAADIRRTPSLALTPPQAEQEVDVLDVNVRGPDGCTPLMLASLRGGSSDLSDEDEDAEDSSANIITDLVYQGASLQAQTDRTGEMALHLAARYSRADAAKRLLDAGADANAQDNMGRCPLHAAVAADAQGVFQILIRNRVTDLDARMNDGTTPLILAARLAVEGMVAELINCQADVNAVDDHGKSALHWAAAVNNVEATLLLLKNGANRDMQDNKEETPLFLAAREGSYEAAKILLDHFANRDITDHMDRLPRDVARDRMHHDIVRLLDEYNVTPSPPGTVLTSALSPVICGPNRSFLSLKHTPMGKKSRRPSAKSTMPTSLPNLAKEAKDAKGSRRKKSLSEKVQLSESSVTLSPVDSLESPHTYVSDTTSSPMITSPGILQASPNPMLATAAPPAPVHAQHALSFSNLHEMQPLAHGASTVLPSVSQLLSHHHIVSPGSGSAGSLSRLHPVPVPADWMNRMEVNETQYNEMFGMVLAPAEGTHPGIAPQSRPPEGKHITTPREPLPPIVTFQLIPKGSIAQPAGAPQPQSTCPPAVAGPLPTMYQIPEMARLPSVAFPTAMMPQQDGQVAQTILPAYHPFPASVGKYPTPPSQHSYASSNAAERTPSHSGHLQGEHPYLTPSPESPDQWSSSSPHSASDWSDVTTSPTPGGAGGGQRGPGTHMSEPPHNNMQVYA
Sequence of Neurogenic locus notch homolog protein 3 (Homo sapiens) (Q9UM47 whole entry, looked up): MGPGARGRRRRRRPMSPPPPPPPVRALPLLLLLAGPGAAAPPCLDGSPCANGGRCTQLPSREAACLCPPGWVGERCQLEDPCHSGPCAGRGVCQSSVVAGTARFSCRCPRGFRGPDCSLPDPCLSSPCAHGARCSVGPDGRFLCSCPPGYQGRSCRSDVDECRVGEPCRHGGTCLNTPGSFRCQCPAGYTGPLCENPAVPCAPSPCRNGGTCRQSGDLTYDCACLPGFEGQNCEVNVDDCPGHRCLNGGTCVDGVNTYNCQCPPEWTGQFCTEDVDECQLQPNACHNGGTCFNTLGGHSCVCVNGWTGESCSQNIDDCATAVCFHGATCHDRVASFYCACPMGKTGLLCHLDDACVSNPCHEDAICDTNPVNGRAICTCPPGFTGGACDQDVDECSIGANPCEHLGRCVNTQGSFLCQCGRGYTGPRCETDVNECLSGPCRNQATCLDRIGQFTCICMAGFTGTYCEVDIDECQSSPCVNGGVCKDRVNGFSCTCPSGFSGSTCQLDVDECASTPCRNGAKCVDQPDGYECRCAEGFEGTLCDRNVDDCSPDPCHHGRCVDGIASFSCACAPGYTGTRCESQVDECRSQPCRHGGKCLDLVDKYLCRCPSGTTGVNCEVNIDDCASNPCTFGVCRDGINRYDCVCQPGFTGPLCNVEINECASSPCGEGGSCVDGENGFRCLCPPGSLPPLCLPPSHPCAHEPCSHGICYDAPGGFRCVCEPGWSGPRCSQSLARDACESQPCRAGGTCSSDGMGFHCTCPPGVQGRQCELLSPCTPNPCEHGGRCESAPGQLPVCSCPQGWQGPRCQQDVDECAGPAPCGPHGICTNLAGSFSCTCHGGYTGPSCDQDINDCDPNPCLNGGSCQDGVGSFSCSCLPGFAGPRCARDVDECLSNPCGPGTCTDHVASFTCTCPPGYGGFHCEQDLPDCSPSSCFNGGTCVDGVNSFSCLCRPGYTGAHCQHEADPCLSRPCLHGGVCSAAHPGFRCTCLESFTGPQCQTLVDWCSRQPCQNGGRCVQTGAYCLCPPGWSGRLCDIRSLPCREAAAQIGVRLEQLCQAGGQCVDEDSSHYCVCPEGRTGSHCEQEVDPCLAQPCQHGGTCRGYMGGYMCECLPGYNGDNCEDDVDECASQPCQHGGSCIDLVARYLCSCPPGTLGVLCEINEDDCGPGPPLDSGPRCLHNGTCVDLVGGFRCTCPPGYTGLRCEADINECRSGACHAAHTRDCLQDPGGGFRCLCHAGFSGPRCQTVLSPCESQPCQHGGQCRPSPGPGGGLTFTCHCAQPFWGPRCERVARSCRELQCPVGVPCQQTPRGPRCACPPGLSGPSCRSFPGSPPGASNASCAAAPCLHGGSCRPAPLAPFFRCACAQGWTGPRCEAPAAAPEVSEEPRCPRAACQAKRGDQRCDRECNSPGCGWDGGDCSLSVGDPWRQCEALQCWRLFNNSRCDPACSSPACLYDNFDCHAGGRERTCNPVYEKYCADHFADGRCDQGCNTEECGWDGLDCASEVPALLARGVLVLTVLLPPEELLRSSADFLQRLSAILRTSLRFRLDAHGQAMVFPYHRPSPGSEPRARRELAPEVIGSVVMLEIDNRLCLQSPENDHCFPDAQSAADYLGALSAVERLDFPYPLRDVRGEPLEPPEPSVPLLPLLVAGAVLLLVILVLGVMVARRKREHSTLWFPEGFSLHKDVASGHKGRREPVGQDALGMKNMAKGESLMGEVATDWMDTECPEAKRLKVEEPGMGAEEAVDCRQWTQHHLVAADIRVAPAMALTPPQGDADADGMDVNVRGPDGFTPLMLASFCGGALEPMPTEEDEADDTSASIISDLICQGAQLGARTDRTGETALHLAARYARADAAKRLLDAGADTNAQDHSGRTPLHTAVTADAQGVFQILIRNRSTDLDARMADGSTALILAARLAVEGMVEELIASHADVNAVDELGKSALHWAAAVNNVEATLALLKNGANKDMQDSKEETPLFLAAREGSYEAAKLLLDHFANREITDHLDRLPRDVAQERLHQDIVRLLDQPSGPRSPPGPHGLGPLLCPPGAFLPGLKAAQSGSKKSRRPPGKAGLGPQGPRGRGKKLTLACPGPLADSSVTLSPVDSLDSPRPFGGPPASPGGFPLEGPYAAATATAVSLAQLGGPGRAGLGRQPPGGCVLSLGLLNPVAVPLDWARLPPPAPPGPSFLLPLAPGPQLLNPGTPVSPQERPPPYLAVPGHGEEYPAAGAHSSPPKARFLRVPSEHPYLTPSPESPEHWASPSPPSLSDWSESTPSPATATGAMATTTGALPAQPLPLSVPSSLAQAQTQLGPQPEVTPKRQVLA

Take `C#CCN1[C@@H](Cc2ccccc2)C(=O)O[C@H](Cc2ccccc2)[C@@H]1/C=C/C1CC1`: the composite z-score in [1] is -0.733; in [2] it was 0.819; in experiment [3], -0.0807; in experiment [4], 0.289; in [5], -0.271; in experiment [6] it was -0.151. The composite z-score was 0.86 in [7]; 0.426 in experiment [9]; 0.198 in experiment [10]; -0.101 in experiment [11]; 1.14 in experiment [15]; -0.185 in [17]. The composite z-score was 0.33 in experiment [18], 0.246 in experiment [19] and -0.0422 in [20]. Also, the z-score in experiment [8] was -3.46 (inactive); in experiment [12], 0.295 (inactive); in [13] it was -0.361 (inactive); in experiment [14] it was 0.148 (inactive); in [16], 0.855 (inactive).
With `C=C1C(=O)C=C2CN(C(=O)c3ccccc3)[C@@](Cc3ccc(OC)cc3)(C(=O)OC)[C@@H]12`, the composite z-score in experiment [1] came to 0.53; in [2] it was 0.442; in experiment [3], 0.369; in experiment [4], 1.01; in experiment [5], 1.72; in experiment [6], 2.09. The composite z-score in [7] was 1.29; in [9], 0.924; in experiment [10], 0.212; in [11] it was 1.54; in experiment [15], 3.85; in experiment [17], 0.68. Further, the results for the composite z-score in [18], in experiment [19] and in [20] were 0.232, 1.01 and 0.146, respectively. The z-score in [8] is 2.08 (inactive); in experiment [12], 0.573 (inactive); in experiment [13], 1.85 (inactive); in [14], 10.3 (active); in experiment [16] it was -0.656 (inactive).
As for `C=CCC(OC(C)=O)[C@@H]1[C@@H](N(Cc2cccc3ccccc23)C(=O)Cc2ccc(OC)cc2)c2cc(OCCCO)ccc2N1C(=O)Cc1ccc2ccccc2c1` (stereo not given in full), the composite z-score was -0.289 in experiment [1]; -0.176 in experiment [2]; -0.14 in experiment [3]; 0.184 in experiment [4]; -0.529 in experiment [5]; 0.906 in experiment [6]. The composite z-score in [7] was -0.29; in [9], 0.165; in [10], -0.364; in experiment [11], 0.402; in experiment [15] it was 0.574; in [17], -0.0911. The results for the composite z-score in [18], in experiment [19] and in [20] were 0.656, -0.87 and -0.0828, respectively. Moreover, the z-score in [8] was -1.77 (inactive); in [12], -0.0978 (inactive); in [13], 0.374 (inactive); in experiment [14], -1.51 (inactive); in experiment [16] it was -0.079 (inactive).
Take `COC(=O)c1cccc([C@H]2OC(=CC(=O)OC(C)C)C[C@@H](c3cccc(C(=O)OC)c3)O2)c1`: the composite z-score was -0.3 in [1]; 2.67 in experiment [2]; 0.357 in experiment [3]; 1.14 in experiment [4]; 1.08 in experiment [5]; 1.4 in [6]. The composite z-score is 1.12 in experiment [7]; 0.902 in [9]; -0.289 in [10]; 1.55 in experiment [11]; 3.6 in [15]; 0.272 in experiment [17]. The figures for the composite z-score in [18], in experiment [19] and in experiment [20] were 1.22, 0.974 and 0.0297, respectively. The z-score in experiment [8] was 0.946 (inactive); in experiment [12] it was -0.132 (inactive); in experiment [13], -2.24 (inactive); in experiment [14], -1.39 (inactive); in experiment [16], -0.259 (inactive).
In the case of `C=CCN1C(=O)[C@@]2(O[C@@H](CCn3cc([C@H](O)c4ccccc4)nn3)[C@H]([Si](C)(C)c3ccc(OC)cc3)[C@H]2C)c2cc(N3C(=O)c4cccc5cccc3c45)ccc21`, the composite z-score in experiment [1] was 0.241; in [2], -0.477; in experiment [3], -0.151; in [4], -0.215; in experiment [5] it was -0.902; in experiment [6], 0.548. Also, the composite z-score in experiment [7] was 0.482; in [9], -0.365; in [10], -0.271; in experiment [11], 0.183; in experiment [15] it was 1.5; in experiment [17], -0.189. The composite z-score is -0.684 in [18], -0.193 in [19] and -0.199 in experiment [20]. In addition, the z-score is -1.04 (inactive) in [8]; 0.584 (inactive) in experiment [12]; 1.18 (inactive) in experiment [13]; 1.31 (inactive) in experiment [14]; -0.76 (inactive) in [16].
